Reference: the supplement of paper PMC12636033
± gives the standard deviation of the averaged measurements. In all, about 33,000 sequences were measured (“E-score (rank enrichment, -0.5 to 0.5)”: median about -0.0043, highest 2% from about 0.24 on). For the sample, the highest values were picked, then their nearest neighbours and some sequences at random.

What follows are sequences tested on 2Sp-muMax20 (muMax20 with two 2,6-bis(methyl)pyridine Cys staples) (assay: PBM 8-mer E-score (E-score (rank enrichment, -0.5 to 0.5)); higher = stronger preferential binding).
Protocol: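 Protein binding microarray (universal PBM chip covering all 10-mers in fixed probe flanks) with chemically synthesized human Max(13-93) bHLH-LZ analogs (not full-length Max) bearing noncanonical residues (hArg, Tha, Aib, Nle at 65) and aromatic Cys staples. Read-out per 8-mer (and its reverse complement): E-score (rank-based enrichment, -0.5 to 0.5) and Z-score of median probe intensity.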

Sequence | PBM 8-mer E-score
GGCCTATA | -0.243 ± 0.01
ACATATGG | 0.0892 ± 0.04
CACCATTA | -0.0267 ± 0.11
GTGTAATA | 0.162 ± 0.042
CGAGGACC | -0.245 ± 0.046
GAACGTAC | -0.045 ± 0.0085
CTATTTCA | 0.126 ± 0.099
AGTTAATA | 0.138 ± 0.027
ACCCCTCA | 0.158 ± 0.055
CTTGATTA | 0.0552 ± 0.1
GAGCAGTA | 0.113 ± 0.0065
CTATATGA | 0.145 ± 0.07
ATAGTAAA | 0.274 ± 0.033
ATATACGG | 0.0505 ± 0.015
ATTTAATG | 0.122 ± 0.031
GACTAGCC | -0.0736 ± 0.047
AAGACCCA | 0.0969 ± 0.13
CCCCACGC | 0.095 ± 0.036
CACAGAGC | -0.0473 ± 0.035
CTGCGTAA | -0.0976 ± 0.042
CATGGGCC | -0.227 ± 0.033
CACATGAA | 0.138 ± 0.035
TGTATGAA | 0.0767 ± 0.054
GAAAGATA | 0.0861 ± 0.022
TGGATACA | 0.213 ± 0.13

Sequence | PBM 8-mer E-score
CACGGCTA | -0.249 ± 0.073
ACTGAGAT | 0.0783 ± 0.12
ATTGTATC | 0.254 ± 0.043
ACGTGTGA | 0.113 ± 0.061
GTCCATCA | -0.0683 ± 0.092
GCCTTGAC | -0.0306 ± 0.049
ACAATAAG | 0.1254 ± 0.001
AATCTCAC | -0.00554 ± 0.028
CATGGGTA | 0.072 ± 0.066
TATATAAA | 0.275 ± 0.019
AGAAGTGC | -0.15 ± 0.01
ATATTCAC | 0.109 ± 0.072
CACGTGGC | 0.357 ± 0.064
AATTGATG | 0.25 ± 0.021
CATGGCTA | 0.245 ± 0.055
TATGTGAA | 0.308 ± 0.017
AGGTTTAC | -0.222 ± 0.071
AATGCATA | 0.16 ± 0.074
ATTATGTA | 0.252 ± 0.063
AGTAATTA | 0.256 ± 0.051
GACGTGGA | 0.055 ± 0.0074
ATAATTTG | 0.183 ± 0.083
GGTTCAAC | -0.145 ± 0.05
CCACGTGA | 0.358 ± 0.053
CCAGCCTC | -0.148 ± 0.047

Sequence | PBM 8-mer E-score
ATGCTTGG | 0.102 ± 0.0062
GCGGCCAC | -0.292 ± 0.061
CCTGCCAC | -0.0854 ± 0.043
AATAGTAA | 0.238 ± 0.06
CGTATCTA | 0.000215 ± 0.053
ATATATGC | 0.251 ± 0.052
AAGCGCTC | 0.0083 ± 0.034
CCTTATTC | -0.0629 ± 0.052
TGATATAA | 0.232 ± 0.064
ATATCCCC | 0.28 ± 0.028
GCAAAGCA | 0.155 ± 0.058
GCGTCCAA | 0.016 ± 0.062
AATATACT | 0.0855 ± 0.0041
TAAGACGA | 0.118 ± 0.035
GATACGCA | 0.0806 ± 0.032
GAATATTA | 0.22 ± 0.026
GACGCGAC | -0.108 ± 0.084
AAAGTACC | 0.17 ± 0.02
AGTAATGG | 0.122 ± 0.043
AGCTTTTA | 0.0891 ± 0.031
GCCAGAGC | -0.206 ± 0.099
TACGTAAA | 0.183 ± 0.046
ACATAGGA | 0.102 ± 0.044
ATTATAAT | 0.169 ± 0.1
AATGGGGA | 0.112 ± 0.047

Sequence | PBM 8-mer E-score
CAGCATGA | 0.131 ± 0.046
TACGTGCA | 0.105 ± 0.013
CTAATCAG | -0.0147 ± 0.026
ATATCCTC | 0.265 ± 0.056
CTCAATTA | 0.0912 ± 0.079
AATTTATA | 0.27046 ± 0.00013
ACATCATA | 0.244 ± 0.064
AGAGGACT | -0.0403 ± 0.059
ATACACCC | -0.00554 ± 0.027
ATCTAACG | 0.0512 ± 0.018
ATGATAGA | 0.079 ± 0.01
ATCACTTC | 0.0342 ± 0.00049
CGGGTACA | -0.205 ± 0.03
CATAATTC | -0.0185 ± 0.041
ACTACACG | 0.134 ± 0.1
GCACCCCA | 0.128 ± 0.071
GGCGGGGA | 0.327 ± 0.0043
GATGACGA | 0.165 ± 0.017
ATCATGTA | 0.113 ± 0.059
ACACGTGC | 0.407 ± 0.024
ACTGAACG | -0.181 ± 0.086
CAGCGAAA | -0.113 ± 0.0075
AGTATATA | 0.273 ± 0.03
GGTGTGTA | 0.0384 ± 0.034
CACACGTC | -0.0411 ± 0.069

Sequence | PBM 8-mer E-score
GCATGCAA | 0.244 ± 0.014
ATATTCAG | 0.126 ± 0.074
ACAATACT | 0.204 ± 0.069
CCCGCCCC | 0.281 ± 0.022
AATCAGGA | 0.0255 ± 0.037
ACGGGTGC | -0.0393 ± 0.032
CAAGCGCC | -0.113 ± 0.064
CCCCCACA | -0.205 ± 0.084
ATGTACTG | 0.0436 ± 0.099
ACAATAAA | 0.256 ± 0.012
AAACGTGT | 0.077 ± 0.06
CTATCCTC | 0.0112 ± 0.011
CTCAAAGA | -0.106 ± 0.0065
GATAATCC | -0.0127 ± 0.051
ATAAAAAG | 0.315 ± 0.0042
ACCACATA | 0.0521 ± 0.076
CCCCACAG | -0.0544 ± 0.039
CAAAACCA | 0.218 ± 0.056
AGCACATG | 0.263 ± 0.026
AAATTATA | 0.301 ± 0.063
ACTGAATG | -0.0577 ± 0.048
AGTCACGA | -0.0662 ± 0.009
ATGGTCCG | -0.11 ± 0.052
CTGTAGAA | 0.0793 ± 0.045
CGCGTGAC | 0.286 ± 0.036

Sequence | PBM 8-mer E-score
ATTTTATG | 0.0502 ± 0.14
TATGTACA | 0.25 ± 0.028
GATGATTA | 0.103 ± 0.0017
TATTTAAA | 0.155 ± 0.05
TGGCGTAA | 0.0766 ± 0.16
GCCGAAGA | -0.0625 ± 0.053
GTTAACTA | 0.2576 ± 0.002
GAGCATGA | 0.154 ± 0.055
GCACAATA | -0.00579 ± 0.025
GCAAATCC | -0.0919 ± 0.086
CATCCCCA | 0.145 ± 0.0068
AACGTGTC | 0.0326 ± 0.036
CCCCCAAC | -0.253 ± 0.01
GATTGATA | 0.115 ± 0.015
TTACATAA | 0.259 ± 0.0094
AATATAAA | 0.245 ± 0.03
ATATATTG | 0.221 ± 0.0031
CTACCCCA | 0.283 ± 0.011
GTACTGAA | 0.149 ± 0.041
ACATGCAG | 0.0533 ± 0.012
ACGCACAA | 0.0234 ± 0.071
GTTTAATA | 0.203 ± 0.062
GAGCTATC | 0.0105 ± 0.011
ACCACGCA | 0.0893 ± 0.0056
GGCTGGGA | -0.0185 ± 0.052

Sequence | PBM 8-mer E-score
CTTTAATA | 0.207 ± 0.016
AGGGACCT | -0.13 ± 0.0014
CTCTATCA | -0.0317 ± 0.017
AATGCATT | 0.356 ± 0.017
GCGCGCTA | 0.235 ± 0.021
CGTGGAAG | 0.163 ± 0.035
GCGCGCGC | 0.361 ± 0.053
ACCGCACT | -0.193 ± 0.07
GATGCGCC | -0.0256 ± 0.014
CGGCGGGA | -0.183 ± 0.048
GAGACCCA | -0.1 ± 0.07
GTGATACA | 0.0186 ± 0.033
ATGGGGAA | 0.266 ± 0.018
AACCCACC | 0.267 ± 0.025
GAGAGACA | -0.174 ± 0.03
CGGCCTTC | -0.124 ± 0.097
AAGGCCTG | -0.212 ± 0.061
CAATAATG | 0.0692 ± 0.049
ATAGTATA | 0.11 ± 0.035
CACGGCCC | -0.216 ± 0.024
AATAGTAG | 0.0793 ± 0.083
ATATTCAA | 0.157 ± 0.012
ATGCGTAA | 0.238 ± 0.025
